Laboratory results reported in PubChem BioAssay.
Activity calls are given as the source filed them. Unless noted, no rule for the calls is given here.

Tests used:
[1] = compounds binding Alexa647 anti-His antibody – biochemical, small-molecule microarray, 635 nm fluorescence, artefact control for SMM control protein annotation, primary screen (AID 1128); settings: higher = more signal;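 also: score merges feature fluorescence with signal-to-noise for each printed compound spot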
[2] = test system: Human papillomavirus type 1a E7 protein (residues 1-88); test: HPV1a E7 small-molecule binders, primary screen, biochemical, small-molecule microarray, residues 1-88, 635 nm (AID 1129); settings: small-molecule microarray binding, fluorescence 635 nm; higher = more signal
[3] = biological target: Focal adhesion kinase 1 (Homo sapiens) (UniProt Q05397); test: PTK2 protein binding on printed compound slides – biochemical, small-molecule microarray, 635/667 nm fluorescence, BSA, DTT, primary screen (AID 1130); settings: 635 nm fluorescence, higher = more signal;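 also: composite of spot emission at 667 nm and signal to noise over triplicate slides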
[4] = test system: Fibrinogen (Alexa647-labelled); test: Alexa647-fibrinogen binding to printed small molecules – biochemical, small-molecule microarray, 635/667 nm fluorescence, artefact control for SMM control-protein annotation, profiling panel (AID 1131); settings: fibrinogen-A647 binding fluorescence, higher = more signal;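 also: z-score merges 667 nm fluorescence with per-spot signal-to-noise over triplicate slides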
[5] = biological target: Follistatin (Homo sapiens) (UniProt P19883); test: FST protein binding to printed compounds – biochemical, small-molecule microarray, 635/667 nm fluorescence, primary screen (AID 1132); settings: 635 nm fluorescence, higher = more signal
[6] = biological target: Fibroblast growth factor 2 (Homo sapiens) (UniProt P09038); test: basic fibroblast growth factor binding to printed compounds – biochemical, small-molecule microarray, 635/667 nm fluorescence, primary screen (AID 1133); settings: FGF2, fluorescence 635/667, higher = more signal
[7] = JC-1 mitochondrial potential readout, lung cancer cells – cell-based, A549, JC-1 fluorescence, basal, 24 h, 100 nL, profiling panel (AID 1138); settings: higher = more signal;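 also: A549 lung adenocarcinoma cells under basal conditions with no added stimulus; test concentration not given here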
Lefty1 = Lefty1 protein binding to printed compounds – biochemical, small-molecule microarray, 635/667 nm fluorescence, primary screen (AID 1139); settings: fluorescence 635/667, higher = more signal
[8] = test system: wheat germ agglutinin (Triticum aestivum), Alexa647-labelled; test: Alexa647-WGA lectin binding to printed small molecules – biochemical, small-molecule microarray, 635/667 nm fluorescence, artefact control for SMM control-protein annotation, profiling panel (AID 1140); settings: WGA-A647 binding, 635 nm fluorescence, higher = more signal;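 also: score merges 667 nm feature emission with signal to noise over triplicate slides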
[9] = biological target: Luciferin 4-monooxygenase (Photinus pyralis) (UniProt P08659); test: inhibition of purified Photinus pyralis luciferase – biochemical, luminescence, purified enzyme, 2006 set, primary screen (AID 1141); settings: purified firefly luciferase, SteadyGlo luminescence, 30 min; higher = more signal, called active from +8 up or from −8 down;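 also: cell-free assay with purified firefly luciferase at 100 ng per well in PBS; test concentration not given here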
[10] = test system: Wnt5a (protein binding on small-molecule microarray); test: small molecules binding Wnt5a protein – biophysical, small-molecule microarray, 635/667 nm fluorescence, primary screen (AID 1142); settings: 635 nm fluorescence, higher = more signal;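 also: fluorescence read at 667 nm with signal to noise per printed feature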
[11] = ATP-based viability of Huh7 replicon cells – cell-based, CellTiter-Glo luminescence, basal, 48 h, cytotoxicity control for HCV replication inhibitor project, primary screen (AID 1143); settings: higher = more signal, called active from +8 up or from −8 down;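 also: Huh7 hepatoma cells carrying a hepatitis C replication reporter with no stimulus; test concentration not given here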
[12] = Pseudomonas biofilm growth suppression – PAO1 strain, BacTiter-Glo luminescence, LB-PBS, primary screen (AID 1144); settings: P. aeruginosa PAO1 biofilm, 12 h, higher = more signal
[13] = basal CRE-LacZ reporter activity in PC12 – cell-based, unstimulated, primary screen (AID 1145); settings: no forskolin, luminescence, 4.5 h, higher = more signal, called active from +8 up or from −8 down
[14] = forskolin-driven CRE-LacZ activity in PC12 – cell-based, CRE-LacZ reporter, forskolin-stimulated, primary screen (AID 1146); settings: luminescence, 4.5 h, higher = more signal, called active from +8 up or from −8 down;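 also: PC12 cells with 6xCRE LacZ reporter stimulated by forskolin 10 µM; beta-galactosidase reporter signal reflecting CREB driven transcription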
[15] = biological target: Streptavidin (Streptomyces avidinii) (UniProt P22629); test: compounds binding control protein streptavidin – biophysical, small-molecule microarray, 635/667 nm fluorescence, artefact control for SMM compound annotation, primary screen (AID 1147); settings: higher = more signal;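 also: signal reflects streptavidin binding to arrayed compounds as a control protein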
[16] = probe aInhba binding on compound microarray – biochemical, small-molecule microarray, 635/667 nm fluorescence, primary screen (AID 1148); settings: higher = more signal;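 also: score merges 667nm spot fluorescence with signal-to-noise for antibody binding to printed compounds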
Torsin-1A (Homo sapiens) [17] = biological target: Torsin-1A (Homo sapiens) (UniProt O14656); test: TOR1A wild-type binding on microarray – cell lysate, small-molecule microarray, lysate, 635/667 nm, primary screen (AID 1149); settings: COS7 hTOR1A-WT lysate, 635 nm fluorescence, higher = more signal
Torsin-1A (Homo sapiens) [18] = biological target: Torsin-1A (Homo sapiens) (UniProt O14656); test: torsin A mutant lysate binding on microarrays – cell lysate, small-molecule microarray, COS7 lysate, 635/667 nm fluorescence, primary screen (AID 1150); settings: COS7 hTOR1A mutant lysate, 635 nm fluorescence, higher = more signal;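 also: score pools 667 nm emission and signal to noise measuring lysate protein binding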
[19] = test system: Sonic hedgehog protein (Shh); test: Sonic hedgehog microarray binding compounds – biochemical, small-molecule microarray, 635/667 nm fluorescence, primary screen (AID 1151); settings: 635 nm fluorescence, higher = more signal;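 also: Shh protein binding to compounds spotted on small-molecule microarray slides; score combines spot fluorescence intensity with signal-to-noise across triplicate slides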

Sequence of Luciferin 4-monooxygenase (Photinus pyralis) (P08659 whole entry, looked up): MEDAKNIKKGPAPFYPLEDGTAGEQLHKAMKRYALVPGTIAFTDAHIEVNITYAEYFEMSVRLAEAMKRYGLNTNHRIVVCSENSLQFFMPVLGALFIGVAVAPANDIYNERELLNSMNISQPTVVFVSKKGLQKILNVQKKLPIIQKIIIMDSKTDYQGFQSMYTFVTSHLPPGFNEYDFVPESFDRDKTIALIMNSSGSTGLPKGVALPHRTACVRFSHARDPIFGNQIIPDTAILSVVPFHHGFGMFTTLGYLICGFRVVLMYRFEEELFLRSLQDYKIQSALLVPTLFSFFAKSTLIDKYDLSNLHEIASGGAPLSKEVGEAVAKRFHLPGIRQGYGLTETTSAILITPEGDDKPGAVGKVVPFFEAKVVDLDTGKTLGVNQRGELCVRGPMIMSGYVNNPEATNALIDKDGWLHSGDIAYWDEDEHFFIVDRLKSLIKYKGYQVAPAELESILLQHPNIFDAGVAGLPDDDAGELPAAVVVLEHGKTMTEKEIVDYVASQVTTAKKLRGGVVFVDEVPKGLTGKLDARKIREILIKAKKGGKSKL
Sequence of Torsin-1A (Homo sapiens) (O14656 whole entry, looked up): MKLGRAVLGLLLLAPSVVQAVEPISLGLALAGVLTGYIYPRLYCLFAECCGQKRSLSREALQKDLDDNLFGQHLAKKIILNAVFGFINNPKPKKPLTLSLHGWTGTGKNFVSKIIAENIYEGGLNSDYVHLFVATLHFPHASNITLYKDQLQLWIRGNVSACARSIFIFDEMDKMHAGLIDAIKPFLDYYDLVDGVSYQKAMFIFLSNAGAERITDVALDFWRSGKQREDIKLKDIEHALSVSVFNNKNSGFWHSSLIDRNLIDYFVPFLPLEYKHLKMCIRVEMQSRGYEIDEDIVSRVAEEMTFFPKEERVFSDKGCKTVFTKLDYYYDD
Sequence of Follistatin (Homo sapiens) (P19883 whole entry, looked up): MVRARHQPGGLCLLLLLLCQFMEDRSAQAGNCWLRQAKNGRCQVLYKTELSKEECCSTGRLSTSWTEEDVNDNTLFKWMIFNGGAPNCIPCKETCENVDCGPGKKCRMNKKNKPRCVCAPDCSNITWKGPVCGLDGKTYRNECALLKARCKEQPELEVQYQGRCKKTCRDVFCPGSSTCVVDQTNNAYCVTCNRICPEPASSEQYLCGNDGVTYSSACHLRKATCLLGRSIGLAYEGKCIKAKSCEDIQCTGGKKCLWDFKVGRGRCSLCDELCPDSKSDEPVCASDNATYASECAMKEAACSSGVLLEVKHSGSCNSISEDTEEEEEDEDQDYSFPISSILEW
Sequence of Focal adhesion kinase 1 (Homo sapiens) (Q05397 whole entry, looked up): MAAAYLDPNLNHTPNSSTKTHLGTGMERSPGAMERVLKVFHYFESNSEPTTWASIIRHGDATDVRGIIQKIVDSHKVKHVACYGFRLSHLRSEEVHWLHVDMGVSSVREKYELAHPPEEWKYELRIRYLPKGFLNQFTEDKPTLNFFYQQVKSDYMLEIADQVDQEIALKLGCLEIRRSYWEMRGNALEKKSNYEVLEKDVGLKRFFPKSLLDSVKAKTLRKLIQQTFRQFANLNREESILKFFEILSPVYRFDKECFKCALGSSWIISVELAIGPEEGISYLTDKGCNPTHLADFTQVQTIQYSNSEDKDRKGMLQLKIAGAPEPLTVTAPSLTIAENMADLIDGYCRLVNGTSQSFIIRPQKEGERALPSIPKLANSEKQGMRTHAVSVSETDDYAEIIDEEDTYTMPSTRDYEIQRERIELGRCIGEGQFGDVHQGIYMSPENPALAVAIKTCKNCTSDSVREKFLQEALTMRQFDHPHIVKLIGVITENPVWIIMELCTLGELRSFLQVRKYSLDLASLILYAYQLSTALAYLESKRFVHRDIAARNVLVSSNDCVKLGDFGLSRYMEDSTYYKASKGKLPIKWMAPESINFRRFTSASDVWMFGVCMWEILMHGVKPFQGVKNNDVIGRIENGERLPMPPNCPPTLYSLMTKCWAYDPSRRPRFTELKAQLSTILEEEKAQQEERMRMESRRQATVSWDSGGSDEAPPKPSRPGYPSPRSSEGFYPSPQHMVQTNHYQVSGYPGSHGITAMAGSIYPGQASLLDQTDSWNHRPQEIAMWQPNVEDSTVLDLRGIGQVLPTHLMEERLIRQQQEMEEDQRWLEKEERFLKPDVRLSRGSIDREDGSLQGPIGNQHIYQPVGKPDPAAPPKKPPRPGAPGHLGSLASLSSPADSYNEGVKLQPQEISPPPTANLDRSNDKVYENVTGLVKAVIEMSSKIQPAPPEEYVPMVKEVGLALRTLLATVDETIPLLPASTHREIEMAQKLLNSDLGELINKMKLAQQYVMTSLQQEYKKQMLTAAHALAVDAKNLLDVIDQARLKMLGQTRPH
Sequence of Streptavidin (Streptomyces avidinii) (P22629 whole entry, looked up): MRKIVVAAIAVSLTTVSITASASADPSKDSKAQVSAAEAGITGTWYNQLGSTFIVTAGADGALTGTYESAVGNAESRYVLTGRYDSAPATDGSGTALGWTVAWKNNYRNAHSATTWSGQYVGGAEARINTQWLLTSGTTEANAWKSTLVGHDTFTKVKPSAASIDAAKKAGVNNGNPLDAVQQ
Sequence of Fibroblast growth factor 2 (Homo sapiens) (P09038 whole entry, looked up): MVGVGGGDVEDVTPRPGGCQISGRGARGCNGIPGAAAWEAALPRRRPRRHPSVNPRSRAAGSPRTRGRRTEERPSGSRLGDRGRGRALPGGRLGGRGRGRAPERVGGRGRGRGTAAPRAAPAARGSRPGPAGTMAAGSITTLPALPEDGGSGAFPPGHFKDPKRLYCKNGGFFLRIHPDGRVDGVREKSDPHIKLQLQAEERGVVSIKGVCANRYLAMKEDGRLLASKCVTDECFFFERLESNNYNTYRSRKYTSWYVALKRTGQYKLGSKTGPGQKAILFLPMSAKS

| Structure (SMILES) | composite z-score [1] | composite z-score [2] | composite z-score [3] | composite z-score [4] | composite z-score [5] | composite z-score [6] | z-score [7] | composite z-score (Lefty1) | composite z-score [8] | z-score [9] | composite z-score [10] | z-score [11] | z-score [12] | z-score [13] | z-score [14] | composite z-score [15] | composite z-score [16] | composite z-score (Torsin-1A (Homo sapiens) [17]) | composite z-score (Torsin-1A (Homo sapiens) [18]) | composite z-score [19] |
| --- | --- | --- | --- | --- | --- | --- | --- | --- | --- | --- | --- | --- | --- | --- | --- | --- | --- | --- | --- | --- |
| CN1CCC(CCCO)=CC1c1ccc(CN2CCCC2)cc1 (stereo not given) | 0.358 | 1.06 | -0.0595 | -0.294 | 1.42 | 1.65 | 0.0421 | 1.57 | 1.18 | 0.536 (inactive) | 0.958 | -0.428 (inactive) | -0.692 (inactive) | -0.974 (inactive) | 0.239 (inactive) | 0.825 | 0.0096 | 3.12 | 2.86 | 2.08 |
| COc1ccc(CCNC(=O)[C@@]2(Sc3ccc(C)cc3)CC(=O)N(Cc3ccccc3Cl)[C@@H]2c2ccc(CO)cc2I)cc1 | 2.25 | 0.349 | -0.0568 | 0.35 | 1.03 | 0.664 | 2.03 | -0.954 | 0.593 | 0.674 (inactive) | -0.234 | -2.2 (inactive) | 0.0319 (inactive) | 0.569 (inactive) | 1.12 (inactive) | -0.539 | 0.12 | -0.794 | -0.491 | 0.153 |
| CCOC(=O)C[C@H]1[C@H](OC(=O)c2ccccc2-c2ccccc2)[C@@H](NC(=O)Cc2ccc(OC)cc2)c2cc(OCCCO)ccc2N1C(=O)c1ccccc1 | -0.269 | -0.371 | 0.145 | -0.449 | 0.23 | -0.443 | 0.362 | 0.189 | -0.0397 | 0.474 (inactive) | 0.222 | -0.0369 (inactive) | 0.817 (inactive) | 4.57 (inactive) | 2.83 (inactive) | -0.105 | -0.287 | -0.259 | 0.405 | -0.127 |
| CN(C)C(=O)[C@@]1(CCC(=O)OC(C)(C)C)N=C(c2ccc(OCCCO)cc2)O[C@H]1c1ccccc1 | 3.44 | 1.11 | 0.384 | 0.65 | 0.381 | -0.309 | -0.457 | -0.943 | 0.798 | -0.874 (inactive) | 0.257 | -4.42 (inactive) | -0.573 (inactive) | 0.195 (inactive) | -1.4 (inactive) | 0.0732 | 0.776 | 0.635 | 1.74 | -0.467 |
| O=C1N(CCS(=O)(=O)c2ccccc2)Cc2ccccc2[C@H]2OC(c3ccc(OCCCO)cc3)=N[C@@]12CCS(=O)(=O)c1ccccc1 | 2.44 | 1.21 | 0.772 | 0.561 | 1.33 | 1.31 | -1.15 | -0.0425 | 1.09 | -1.7 (inactive) | 1.05 | -1.07 (inactive) | -0.447 (inactive) | 0.881 (inactive) | -1.33 (inactive) | 0.421 | 0.0831 | 0.307 | -0.0941 | 0.806 |
| CCC(CC)C(O)C1C=CC2C(=O)N(c3ccccc3)C(=O)C2N1Nc1ccc(C#N)cc1 (stereo not given) | 1.74 | 1.27 | 0.813 | 0.991 | 0.816 | -0.177 | -0.111 | 0.0695 | 1.21 | -0.27 (inactive) | 0.658 | 0.625 (inactive) | -0.939 (inactive) | 1.01 (inactive) | 0.435 (inactive) | 1.24 | 0.75 | 0.223 | 0.775 | -0.41 |
| COc1ccccc1CN1C(=O)c2ccccc2[C@@H](C(=O)NCCN2CCOCC2)[C@@H]1c1ccc(CO)cc1 | -0.355 | 0.789 | -0.444 | 0.234 | 0.912 | 1.26 | 0.708 | -0.0327 | 0.285 | 0.706 (inactive) | 0.274 | -0.916 (inactive) | -1.04 (inactive) | 0.001 (inactive) | -1.09 (inactive) | 0.156 | -0.13 | 0.52 | 0.767 | 0.197 |
| COC(=O)c1ccc(C23CC2(C(NP(=O)(c2ccccc2)c2ccccc2)c2ccccc2)C3)cc1 (stereo not given) | 2.12 | 1.14 | 1.2 | 0.984 | 1.11 | -0.575 | 2.44 | -0.414 | 1.15 | -5.98 (inactive) | 0.211 | -2.07 (inactive) | 0.523 (inactive) | -1.14 (inactive) | -0.0812 (inactive) | 1.7 | 0.178 | 0.862 | 1.64 | -0.803 |
| COc1ccc(C(O)C2C=CC3C(=O)N(c4ccccc4)C(=O)C3N2Nc2ccc([N+](=O)[O-])cc2)cc1OCc1ccccc1 (stereo not given) | 1.71 | 1.2 | 0.315 | 0.995 | 0.508 | 0.156 | 0.41 | -0.29 | 1.45 | 1.42 (inactive) | 1.43 | -0.317 (inactive) | 0.208 (inactive) | -0.387 (inactive) | -0.588 (inactive) | 0.935 | 1.16 | -0.153 | 0.159 | -0.381 |
